Results reported in PubChem BioAssay (Tox21).
Records with an inconclusive call do not appear. Unmarked numbers belong to inactive results. Calls of active or inactive are those of the source. The call rests on the fitted dose curve; in most records, active means well fitted inhibition curve with a large enough effect in the repeat runs; inconclusive means weak or mixed curves; inactive means no such curve, though single readings can be large or run the other way.

assay: qHTS assay to identify small molecule antagonists of the thyroid receptor (TR) signaling pathway (AID 743065); conditions: GH3.TRE-Luc, T3-stimulated luciferase inhibition, 23.5 h; series mostly up to 70.3 µM; activity, negative = inhibition: at the top concentration; further: nearly all actives have a fitted effect of over 55% in size
Excerpt: U.S. Tox21 Program National Center for Advancing Translational Sciences [NCATS] NIH Chemical Genomics Center [NCGC] U.S. Environmental Protection Agency [EPA] National Institutes of Environmental Health Sciences [NIEHS] National Toxicology Program [NTP] U.S. Food and Drug Administration [FDA] Tox21 Assay Overview: Thyroid receptor (TR), a nuclear hormone receptor, plays an important role in development, proliferation, differentiation, metabolism, brain function, and cardiovascular system. […] To profile the Tox21 10K compound library in TR signaling, a cell-based GH3-TRE-Luc assay (GH3.TRE-Luc cell line, developed by the laboratory of Dr. Albertinka J. Murk, Wageningen University) was used to measure the inhibition of TR. GH3 (rat pituitary tumor) cells stably expressing a TR activity sensor consisting of two TR response elements and a luciferase reporter gene.
Tox21 Assay Protocol Summary: GH3.TRE-Luc cells were dispensed at 1500 cells/4 uL/well into 1536-well white solid bottom plates using a Multidrop Combi dispenser (Thermo Fisher Scientific Inc., Waltham, MA). After the assay plates were incubated at 37 C for 4 hours, 23 nL of library compound or DMSO controls was transferred to the assay plates by a pintool station (Kalypsys, San Diego, CA), followed by addition of 1 ul of T3 (1 nM, final concentration in the wells) to stimulate TR transactivation. The assay plates were incubated at 37 C for 23.5 h, and then 1 uL of CellTiter-Fluor reagent (Promega, Madision, WI) of measuring cytotoxicity was added to each well using a Bioraptr Flying Reagent Dispenser (FRD) workstation (Beckman Coulter, Indianapolis, IN, USA). The plates were incubated at 37 C and 5% CO2 for additional 30 min, and fluorescence intensity was measured by a ViewLux plate reader (PerkinElmer, Shelton, CT). For measuring luciferase reporter gene activity, 4 uL of ONE-Glo Luciferase Assay reagent (Promega) was added to each well using a Bioraptr FRD (Beckman Coulter), followed by 30 min incubation at room temperature. The luminescence intensity of plates was recorded by a ViewLux plate reader (PerkinElmer, Shelton, CT).
On the % scale 0 is the no-effect control and ±100 the full control effect; potency means the concentration at half of the fitted maximal effect.

SMILES	activity, negative = inhibition	Potency
NS(=O)(=O)c1cc2c(cc1Cl)NC(CSCc1ccccc1)=NS2(=O)=O	7.73% [at 32.5 µM]	
C=CC(=O)N1CCOCC1	9.31%	
CC(C)(O)c1ccccc1	14.8%	
C1C2OC2C2C1C1CC2C2OC12 (stereo not given)	18.9% [at 95 µM]	
CCOC(=O)Nc1ccc2c(c1)N(C(=O)CCN1CCOCC1)c1ccccc1S2	-2.56% [at 32.5 µM]	
O=C(O)C(O)[C@H](O)[C@@H](O)[C@H](O)[C@H](O)CO (stereo not given in full)	-4.64% [at 95 µM]	
OCC(O)[C@@H](O)[C@H](O)[C@H](O)CO[C@H]1O[C@H](CO)[C@@H](O)[C@H](O)[C@H]1O (stereo not given in full)	-0.446%	
Nc1ccc2cc(S(=O)(=O)O)ccc2c1	7.49%	
C=C(C)C(=O)NCCC[N+](C)(C)C	-1.71%	
Cc1ccccc1C(=O)O	-1.02%	
C=C(C)C(=O)NCCCN(C)C	13.1%	
COCCOC(=O)CC#N	3.38%	
O=C(O)c1cccc(C(=O)O)n1	7.77%	
NCC[C@H](O)C(=O)N[C@@H]1C[C@H](N)[C@@H](O[C@H]2O[C@H](CN)[C@@H](O)[C@H](O)[C@H]2O)[C@H](O)[C@H]1O[C@H]1O[C@H](CO)[C@@H](O)[C@H](N)[C@H]1O	0.0713%	
COC(C(=O)O)c1ccccc1 (stereo not given)	13.9%	
CCCCCCCCC=O	1.84%	
c1ccc2cnncc2c1	13.9%	
CSc1ccc(C=O)cc1	-7.04%	
Fc1ccccc1-c1ccccc1	-4.88% [at 95 µM]	
C[N+](C)(C)CC[N+]1(C)Cc2c(Cl)c(Cl)c(Cl)c(Cl)c2C1	2.6%	

SMILES	activity, negative = inhibition	Potency
COc1cccc(OC)c1	7.14%	
Oc1ccc2c(c1)OC[C@@H](N1CCC(O)(c3ccc(F)cc3)CC1)[C@H]2O	9.6%	
COC(=O)C1=C(C)NC(C)=C(C(=O)OCC(C)=O)C1c1ccccc1[N+](=O)[O-] (stereo not given)		7.5 µM (active)
OCCN1C[C@H](O)[C@@H](O)[C@H](O)[C@H]1CO	3.96%	
CC(=O)OC(C)(C)C	3.23%	
CCC(=O)c1cccc(Cl)c1	-1.98% [at 95 µM]	
C(=C(c1ccccc1)c1ccccc1)c1ccccc1	-8.47%	
CCCCC=O	14.2%	
CCO[Si](CCCN=C=O)(OCC)OCC	7.09%	
CCCCCCCCN(C)CCCCCCCC	22.9% [at 95 µM]	
CN(C)C(=O)C(CCN1CCC(O)(c2ccc(Cl)cc2)CC1)(c1ccccc1)c1ccccc1		8.41 µM (active)
CC(=O)CCc1ccc(O)cc1	21.3%	
CC(C)COC(=O)c1ccccc1O	4.25%	
CC(C)=CC(=O)O	2.77%	
O=S(=O)(c1cccc2cnccc12)N1CCCNCC1	-20.1%	
NS(=O)(=O)c1cc(C2(O)NC(=O)c3ccccc32)ccc1Cl (stereo not given)	-0.984% [at 32.5 µM]	
CCOC(=O)[C@H](CCc1ccccc1)N[C@@H](C)C(=O)N1CCC[C@H]1C(=O)O	8.51%	
OC/C=C/c1ccccc1		inactive
CC1=CC(C)C(C=O)C(C)C1 (stereo not given)	0.542%	
CCCC(=O)O[C@]1(C(=O)CCl)[C@@H](C)C[C@H]2[C@@H]3CCC4=CC(=O)C=C[C@]4(C)[C@@]3(F)C(=O)C[C@@]21C		11.9 µM (active)
